# Measurements as given in PubChem BioAssay.
# Test system: Noggin (protein binding on small-molecule microarray)
# Assay: small molecules binding Noggin protein – biochemical, 635/667 nm fluorescence, primary screen (AID 1095);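 note: score merges 667 nm feature fluorescence with signal to noise over triplicate slides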
# Conditions: 635 nm fluorescence, higher = more signal
row,SMILES,composite z-score
1,CCCC1(C(=O)OC)C=C2C(=C(C)C(=O)C2C)CN1 (stereo not drawn),-0.0743
2,NCCCCCNC(=O)[C@@H]1C[C@@H]2C(=O)N[C@@H](CCCCN)C(=O)N2[C@@H]1c1ccc(O)cc1,1.67
3,CCCN1C(=O)[C@]2(Cc3ccccc31)N=C(c1ccc(OCCCO)cc1)O[C@@H]2c1ccccc1,1.66
4,CCN(CC)c1ccc(N2CC=CC34O[C@@H]5/C=C\CCCOC(=O)C5[C@H]3C(=O)N(C(C)CO)[C@@H]4C2=O)cc1 (stereo partly drawn),-0.045
5,NC(=O)[C@H]1[C@@H]2C(=O)O[C@@H](c3ccccc3)[C@@H](c3ccccc3)N2[C@@H](c2ccc(OCCO)cc2)[C@]12C(=O)Nc1ccc(C#CCCO)cc12,0.425
6,CC(C)C(CO)N1C(=O)[C@@H]2[C@H]3C(=O)OCC=C[C@H]3OC23C=CCN(c2ccc(Cl)cc2)C(=O)[C@@H]13 (stereo partly drawn),-1.16
7,C=CCNC(=O)[C@@H]1[C@H]2C(=O)O[C@H](c3ccccc3)[C@H](c3ccccc3)N2[C@H](c2ccccc2OCCO)[C@@]12C(=O)Nc1ccc(C#CCC(C(=O)OC)C(=O)OC)cc12,0.0639
8,COc1ccc(C#Cc2ccc3c(c2)[C@]2(C(=O)N3)[C@H](C(=O)O)[C@H]3C(=O)O[C@H](c4ccccc4)[C@H](c4ccccc4)N3[C@@H]2c2ccc(O)cc2)cc1,-0.654
9,CCCC[C@@H](O)C1=C(COC)C[C@H]2C(=O)N(Cc3ccccc3)C(=O)[C@H]2[C@H]1CO,1.18
10,COC(=O)[C@@]1(Cc2ccc(F)cc2)[C@H]2c3cc(C(=O)N4CCCC4)n(Cc4ccc(C)c(F)c4F)c3C[C@H]2CN1C(=O)c1ccccc1,-0.849
11,C=CCNC(=O)[C@@H]1[C@H]2C(=O)O[C@H](c3ccccc3)[C@H](c3ccccc3)N2[C@H](c2ccc(O)cc2)[C@@]12C(=O)N(C(=O)OCCOC)c1ccc(C#CC3=CCCCC3)cc12,1.14
12,C#Cc1cc2ccccc2oc1=O,-2.71
13,COc1cc(NN2C(C(O)c3cc(OC)c(OC)c(OC)c3)C=CC3C(=O)N(C)C(=O)C32)cc(OC)c1OC (stereo not drawn),-0.112
14,CO[C@H]1O[C@H](CO)[C@@H](OC(=O)Nc2ccccc2)[C@H](OC(=O)c2cc3ccccc3[nH]2)[C@H]1OC(=O)c1cc2ccccc2[nH]1,0.248
15,CCOC(=O)C[C@H]1[C@H](OC(=O)Cc2ccc3c(c2)OCO3)[C@@H](NC(=O)c2ccc3ccccc3n2)c2cc(OCCCO)ccc2N1C(=O)c1ccc2ccccc2n1,0.719
16,COc1ccc(C#Cc2ccc3c(c2)[C@]2(C(=O)N3)[C@H](c3ccc(OCCO)cc3)N3[C@H](c4ccccc4)[C@H](c4ccccc4)OC(=O)[C@H]3[C@@H]2C(=O)NC[C@H](O)c2ccccc2)cc1,0.447
17,NCCCCCNC(=O)[C@H]1C[C@H]2C(=O)N3CCC[C@H]3C(=O)N2[C@H]1c1cccc(OCCO)c1,-0.321
18,CO[C@H]1O[C@H](CO)[C@@H](OC(=O)Nc2ccc(Br)cc2)[C@@H]2OC(=O)[C@@H](Cc3ccccc3)C/C=C/C[C@H](Cc3ccccc3)C(=O)O[C@@H]12,0.202
19,CCOC(=O)[C@@H]1CCCCN1C(=O)C(=O)OC,0.415
20,O=C(Cc1ccccc1)[C@H]1C2C=CCCC(c3ccccc3)=C2CN1Cc1ccccc1 (stereo partly drawn),-0.0884
21,CCOC(=O)C[C@H]1[C@H](OC(=O)Cc2ccc3c(c2)OCO3)[C@@H](NC(=O)C2CCCCC2)c2cc(OCCCO)ccc2N1C(=O)c1ccccc1,0.0367
22,C=C[C@H](C)[C@H](OC(=O)Nc1ccc(SC)cc1)c1ccc(OCCO)cc1,0.415
23,CCCCC(CC)C(O)C1C=CC2C(=O)N(c3ccccc3)C(=O)C2N1Nc1ccccc1F (stereo not drawn),0.0782
24,Cc1ccc(C(C)CC(O)C2C=CC3C(=O)N(c4ccccc4)C(=O)C3N2Nc2ccccc2)o1 (stereo not drawn),-0.0381
25,CCOC(=O)C1=C[C@@H](C(C)(C)C)N(S(=O)(=O)c2ccc(C)cc2)[C@H]1c1cccc2ccccc12,0.171
26,CC(C)N1C(=O)C[C@@](C(=O)NC2CC2)(c2ccc([N+](=O)[O-])cc2)[C@H]1c1ccc(CO)cc1,-1.15
27,COC(=O)c1c(CC[C@@H](CO)NC(=O)N2CCC[C@H]2Cn2cc(C3(O)CCCCC3)nn2)oc(C(C)=O)c1C(=O)OC,0.872
28,NC(=O)NCC#Cc1ccc2c(c1)[C@]1(C(=O)N2)[C@H](c2ccccc2OCCO)N2[C@H](c3ccccc3)[C@H](c3ccccc3)OC(=O)[C@H]2[C@@H]1C(=O)NC[C@H](O)c1ccccc1,-0.0053
